Assay results: PubChem BioAssay (NCI)
About 83,000 compounds went through this panel and 20% of them were active in at least one assay; those are over-represented in the sample as a whole.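 Single-dose data. Exposure time 48 hours. Values below 10 considered active.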 A number with no mark means an inactive call. Activity calls are given as the source filed them.

Assays:
Assay in all cases: NCI-60 one-dose screen, 48 h (100 = growth as untreated, 0 = no growth, -100 = all killed)
Conditions in all cases: 10 µM unless noted
T-47D breast = test system: T-47D breast
BT-549 breast = test system: BT-549 breast
MDA-MB-435 melanoma = test system: MDA-MB-435 melanoma
SW-620 colon = test system: SW-620 colon
MCF7 breast = test system: MCF7 breast
HCT-116 colon = test system: HCT-116 colon
HCC-2998 colon = test system: HCC-2998 colon
KM12 colon = test system: KM12 colon

SMILES | growth (T-47D breast) | growth (BT-549 breast) | growth (MDA-MB-435 melanoma) | growth (SW-620 colon) | growth (MCF7 breast) | growth (HCT-116 colon) | growth (HCC-2998 colon) | growth (KM12 colon)
O=C1COCCN1c1ccc(Nc2nc(Cl)nc(N3CCOCC3)n2)cc1 | 88.5% | 97.1% | 99.5% | 105% | 85.5% | 101% | 89.1% | 93.8%
COc1ccc(-c2ccc(NNC(=O)c3ccc(F)cc3)nn2)cc1OC | 20% | 58.4% | 83.2% | 75.1% | 51.1% | 66.2% | 90.5% | 92.3%
CCCCCn1c(C)cc(/C=C\c2ccc3cc(C)ccc3[n+]2C)c1C | -49.1% (active) | -29.9% (active) | -90.2% (active) | -35.9% (active) | -18.2% (active) | -34.4% (active) | -70.1% (active) | -72.4% (active)
COc1cc(C)cc2oc3oc(=N)c(C(=O)c4ccccc4)cc3c(=O)c12 | 103% | 97.3% | 102% | 104% | 96.2% | 93.9% | 108% | 104%
CCCCCN(CCCCC)CCCCCCCCN1CCCc2ccccc21 | 108% | 88.6% | 87.9% | 82.8% | 101% | 64.8% | 74.8% | 73.4%
CCCCOC(=O)c1cccc([N+](=O)[O-])c1 | 110% | 104% | 103% | 103% | 115% | 113% | 98.5% | 108%
C=C(C)[C@@H]1CC[C@]2(C(N)=O)CC[C@]3(C)[C@H](CC[C@@H]4[C@@]5(C)C/C(=C/c6cccnc6)[C@H](O)C(C)(C)[C@@H]5CC[C@]43C)[C@@H]12 | 16.1% [100 µM] | 26.6% [100 µM] | 9% [100 µM] (active) | 18.8% [100 µM] | 11.3% [100 µM] | 7.1% [100 µM] (active) | 19.5% [100 µM] | 14.2% [100 µM]
Cc1ccccc1-n1nnc(C(=O)Nc2nc3ccc(F)cc3s2)c1C | 18.1% | 36.8% | 59.2% | 85.5% | 65.3% | 46.5% | 78.6% | 72.4%
Cc1cccc(C[C@H](NC(=O)Nc2ccc(Cl)cc2F)C(=O)N[C@@H]2C(=O)N3C[C@H](O)C[C@H]3C(=O)N3CCCC[C@H]3C(=O)N[C@@H](C)C(=O)N3C[C@H](C)C[C@H]3C(=O)O[C@H]2C)c1 | 5.41% (active) | -9.79% (active) | -5.25% (active) | 20.7% | 6.39% (active) | -31.6% (active) | -49% (active) | -31.4% (active)
